Measured values taken from PubChem BioAssay AID709 (SRMLSC, 2007).
About 3,600 (5.5%) of roughly 65,000 compounds were called active.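 The calls were made as follows: active = at 10 µM, mean starting fluorescence two-fold or more over control wells; inactive = the rest.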 What follows is part of a selection rich in actives, with near analogues and random picks from the rest.

Assay: intrinsic fluorescence of library compounds, ex339/em460 – biochemical, MLSMR library, data from DPM-DC assay, artefact control, profiling panel (AID 709);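 also: signal is the first read of a kinetic run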
Details: compound autofluorescence, ex339/em460 nm, NADH buffer; at 10 µM; stronger effect = higher value; 1 = no-compound wells, NADH background

Structure (SMILES) | fluorescence fold increase
CCOC(=O)CC1=CC(=O)Nc2ccccc2N1 | 1.15 (inactive)
O=C(NCc1ccco1)c1cnn2c(C(F)(F)F)cc(-c3ccco3)nc12 | 1.6 (inactive)
O=C(Nc1ccc(-c2nnc(-c3ccccc3)o2)cc1)c1ccc(Br)o1 | 1.45 (inactive)
COc1cccc(-n2cc3c(c2-c2ccccc2)c(=O)n(C)c(=O)n3C)c1 | 2.35 (active)
C=CCc1cccc2cc(C(=O)OCC)c(=O)oc12 | 1.21 (inactive)
CCc1c(O)nc(SCC(=O)N2CCCCC2)n(-c2ccccc2C)c1=O | 1.04 (inactive)
C/C(=C\c1ccco1)C1Nc2cccc3cccc(c23)N1 | 1.19 (inactive)
Cc1ccccc1NC(=O)c1ccccc1 | 1.09 (inactive)
CCCCn1c(SCC(=O)NCC2CCCO2)nc2ccc(N3CCOCC3)cc2c1=O (stereo not given) | 4.22 (active)
O=C(CCOc1ccccc1)NCc1ccccc1 | 1 (inactive)
Cc1ccsc1-c1nc(CSCC(=O)NCCN2CCCC2)c(C)o1 | 2.22 (active)
COc1ccc2[nH]c3ccc(OC)cc3c2c1 | 1.46 (inactive)
O=C(OC1CCOC1=O)c1ccc(-c2nc3ccccc3s2)s1 (stereo not given) | 5 (active)
CCCCc1cc(=O)oc2cc(C)cc(OCc3nn[nH]n3)c12 | 3.84 (active)
Cc1ccnc(N2CCN(C(=O)CSc3nc4ccccc4nc3N3CCCCC3)CC2)c1 | 1.18 (inactive)
Cc1cc(/C=N/n2cnnc2)c(C)n1-c1ccc2ncccc2c1 | 1.05 (inactive)
CC(Nc1nc(N2CCCC2)nc2ccccc12)c1ccccc1 (stereo not given) | 2.43 (active)
O=c1cc(Cn2nnc(-c3ccc(Cl)cc3)n2)nc2sccn12 | 1.22 (inactive)
COc1ccccc1Nc1ncnc2c1oc1ccccc12 | 1.7 (inactive)
C=CCn1c2ccccc2c2nnc(SC(CC)C(=O)Nc3nc(C)c(C(=O)OCC)s3)nc21 (stereo not given) | 1.22 (inactive)
COCCNC(=O)COc1ccc(C)c(C)c1 | 1.07 (inactive)
Cc1nnc(SCC(=O)Nn2cnnc2)s1 | 1.03 (inactive)
CCOC(=O)N1CCN(C(=O)c2ccc3nc4cc(Cl)ccc4c(=O)n3c2)CC1 | 3.31 (active)
O=C(CC(NCCN1CCOCC1)C(=O)O)Nc1cccc(Cl)c1 (stereo not given) | 1.1 (inactive)
O=C(CCn1c(=S)[nH]c2ccccc2c1=O)NCCCN1CCCC1=O | 0.98 (inactive)

Structure (SMILES) | fluorescence fold increase
CCSc1nc(C)nc2c1oc1ccccc12 | 1.02 (inactive)
CC1CN(c2cc(=O)n(Cc3ccc(F)cc3)c(=O)[nH]2)CC(C)O1 (stereo not given) | 1.08 (inactive)
C=C(Br)Cn1c(CCCC)nc2ccccc21 | 1.05 (inactive)
CC1Oc2ccccc2N(Cc2cccnc2)C1=O (stereo not given) | 1.14 (inactive)
Cc1nc(Nc2ccc3c(c2)OCCO3)c2nnn(Cc3ccccc3Cl)c2n1 | 2.39 (active)
Cc1cc(C(=O)O)c(S(C)(=O)=O)s1 | 1.04 (inactive)
CCOc1ccc(OCC)c(NC(=O)CSc2nnc(Cn3cnc4ccccc43)n2C)c1 | 1.12 (inactive)
CCOc1ccc(-n2c(SC(C)C(=O)OC)nc3c(c2=O)SCC3)cc1 (stereo not given) | 1.06 (inactive)
CNC(=O)c1cc2c(ccc3ccccc32)oc1=N | 2.32 (active)
O=C(CN1C(=O)C2C3C=CC(C3)C2C1=O)NCCc1ccccc1Cl (stereo not given) | 1.05 (inactive)
COC(=O)C1C(=O)CC(C)(O)C(C(=O)OC)C1c1ccc2c(c1)OCO2 (stereo not given) | 1.09 (inactive)
COc1ccc(-n2nnc3c(=O)n(CC(=O)N4CCC(Cc5ccccc5)CC4)cnc32)cc1 | 1.08 (inactive)
COc1ccc(-n2nc3c(c2NC(=O)Cc2cccc(C)c2)CS(=O)C3)cc1 (stereo not given) | 1.15 (inactive)
O=C(Nc1cccc(NC(=O)N2CCN(c3ccccc3)CC2)c1)N1CCN(c2ccccc2)CC1 | 1.06 (inactive)
O=c1cc(-c2ccccc2)nc(N2CCCCC2)[nH]1 | 1.26 (inactive)
Cc1ccc(Cn2c(NC(=O)c3ccco3)nc3ccccc32)cc1 | 1.32 (inactive)
CCN(CC)Cc1c(C(=O)OC)nnn1-c1nonc1N | 1.05 (inactive)
CCCNc1ncnc2sc(C)c(C)c12 | 1.15 (inactive)
c1ccc(-c2[nH]ncc2-c2nc3ccccc3[nH]2)cc1 | 1.2 (inactive)
Cc1nc2cc(-c3ccc(F)cc3)nn2c(N2CCOCC2)c1C | 1.16 (inactive)
COc1ccc(OC)c(C(=O)c2coc3ccc(O)c(CN4CCOCC4)c23)c1 | 1.03 (inactive)
CCC(C)(NC(=O)c1ccccn1)C(=O)NC1CCCCC1 (stereo not given) | 1.14 (inactive)
CCn1c(=N)c(C(=O)NCCCOC)cc2c(=O)n3cccc(C)c3nc21 | 3.83 (active)
O=C(c1ccco1)N1CCN(c2cccc(Cl)c2)CC1 | 1.03 (inactive)
Cc1nc2ccc(NC(=O)N3CCC(c4ccccc4)C3)cc2nc1C (stereo not given) | 2.93 (active)

Structure (SMILES) | fluorescence fold increase
O=C1CCCC2=C1C(c1cccs1)n1nc(SCc3ccccc3)nc1N2 (stereo not given) | 2.52 (active)
Cc1onc(-c2ccccc2)c1C(=O)N1CCOCC1 | 1.04 (inactive)
Cc1cccc(OCc2nnc(SCC(=O)N3CCN(C(=O)c4ccco4)CC3)n2C)c1C | 1.11 (inactive)
O=S(=O)(O)CCN1CCOCC1 | 1.15 (inactive)
CCc1ccc(Nc2ncc3c(n2)CC(c2ccco2)CC3=O)cc1 (stereo not given) | 2.39 (active)
CCNC(=O)CN(c1ccc(C)cc1)S(=O)(=O)c1ccc(SC)cc1 | 1.06 (inactive)
Cc1ccc2[nH]c3c(c2c1)CN(C(=O)CN1CCN(c2ccccc2)CC1)CC3 | 1.21 (inactive)
CCOc1ccccc1N(CC(=O)NC1CCCCC1)C(=O)CCCC(=O)Nc1ccccn1 | 1.08 (inactive)
CCOC(=O)c1nc(-c2ccc3c(c2)OCO3)[nH]c1C | 1.4 (inactive)
Cc1ccccc1CSc1nnc(-c2ccccn2)n1N | 1.08 (inactive)
Cc1cccc(N)c1SC1CCCCC1O (stereo not given) | 1.03 (inactive)
C=CCNC(=O)c1ccc(C)c(Br)c1 | 1.08 (inactive)
CC(C)Cn1c(CCC(=O)O)ccc1-c1cccs1 | 3.14 (active)
CC(C)CCNc1nc(N2CCCC2)c2c(c1C#N)CCN(C)C2 | 1.63 (inactive)
COC(=O)C1=CN(C)C=C(C(=O)OC)C1c1ccc(Cl)cc1Cl | 2.14 (active)
Cc1nc2ccccc2cc1O | 2.48 (active)
COc1ccc(OCC(=O)N2CCOCC2)cc1 | 1.05 (inactive)
CSc1nnc(CNC(=O)c2ccccc2)n1-c1ccc(F)cc1 | 1.11 (inactive)
CCCC(C(=O)NCc1ccco1)N(C(=O)CNS(=O)(=O)c1ccccc1)C1CCCC1 (stereo not given) | 1 (inactive)
Cn1cccc1C1(C(F)(F)F)NCCNC1=O (stereo not given) | 1.11 (inactive)
COc1ccc(C2C(C(=O)N3CCN(c4ccc(OC)cc4)CC3)c3ccccc3C(=O)N2C)cc1 (stereo not given) | 1.12 (inactive)
CC1CCCN(C(=O)c2ccc3c(c2)C(=O)N(CCC2=CCCCC2)C3=O)C1 (stereo not given) | 1.04 (inactive)
Cc1ccc(C(=O)Nc2ccc3c(c2)OCO3)cc1S(=O)(=O)N1CCCCC1 | 1.08 (inactive)
CNC(=O)Nc1cc(C(C)(C)C)no1 | 1.07 (inactive)
Cc1cc(N2CCCC2)n2nc(C)c(-c3ccccc3)c2n1 | 1.68 (inactive)

Structure (SMILES) | fluorescence fold increase
COc1ccc(N2CCN(C(=O)CSc3ncnc4c3cnn4-c3ccc(OC)cc3)CC2)cc1 | 1.23 (inactive)
CC1(C)Cc2cccc(OCC(=O)Nc3nccs3)c2O1 | 1.08 (inactive)
CCc1cc(=O)oc2cc(C)cc(OC(C)C(=O)O)c12 (stereo not given) | 3.78 (active)
CCOc1cccc(=O)c2c(C)n(CC3CCCO3)c(C)c12 (stereo not given) | 1.05 (inactive)
Cc1ccc(Cn2ccc(NC(=O)c3cc(C(C)C)on3)n2)cc1 | 1.08 (inactive)
CCCCC(=O)N1CC2(C)CN(C(=O)CCCC)CC(C)(C1)C2=O | 1.09 (inactive)
Cn1c(=O)c2c(nc(OCc3cccnc3)n2Cc2ccccc2)n(C)c1=O | 1.09 (inactive)
CCOC(=O)c1cn(CC(=O)Nc2ccc(C(C)C)cc2)nn1 | 1.16 (inactive)
Cn1c(CNc2nc(-c3ccccc3)cs2)nnc1SCC(=O)c1ccccc1 | 1.05 (inactive)
COc1cc(OC)c(C(=O)NC2CC(C)(C)NC(C)(C)C2)cc1OC | 1.16 (inactive)
COC(=O)c1sc(NC(=O)c2csc3c2CCCC3)nc1C | 1.25 (inactive)
CC(C)Oc1ccc(C(=O)Nc2cc(=O)n(C)c(=O)n2C)cc1 | 1.01 (inactive)
O=C(CSc1nnc(Cc2ccccc2)n1-c1ccccc1)N1CCOCC1 | 1.04 (inactive)
N/C(=N\c1nc2ccccc2o1)NC(=O)C(Cc1ccccc1)N1C(=O)c2ccccc2C1=O (stereo not given) | 1.09 (inactive)
Cc1cc(NC(=O)c2cc(-c3cccs3)on2)nn1Cc1ccc(Cl)cc1 | 2.04 (active)
COc1ccccc1Oc1ccc(S(=O)(=O)Nc2cccnc2)cc1 | 1.1 (inactive)
Cc1cc(C)c(C#N)c(SCc2ccc3c(c2)OCO3)n1 | 1.09 (inactive)
O=P(O)(CP(=O)(c1ccccc1)c1ccccc1)c1ccccc1 | 1.13 (inactive)
COc1cc(C2C(C(=O)c3ccc(C)o3)=C(O)C(=O)N2Cc2cccnc2)ccc1O (stereo not given) | 1.02 (inactive)
Clc1ccc(Cc2nn3c(-c4ccncc4)nnc3s2)cc1 | 1 (inactive)
CCN(CC)c1ccc2cc(C(=O)O)c(=O)oc2c1 | 2.71 (active)
CCCCOc1ccccc1/C=c1/sc2nc(-c3oc4ccccc4c3C)nn2c1=O | 1.1 (inactive)
N#Cc1c2c(c(N3CCN(CCO)CC3)n3c1nc1ccccc13)CCCC2 | 1.53 (inactive)
O=C1C2(c3ccccc3)CN(CCCO)CC1(c1ccccc1)CN(CCCO)C2 | 1 (inactive)
Cn1nnc2cc(C(=O)NCCC3=CCCCC3)ccc21 | 1.03 (inactive)
